Experimental data as given in PubChem BioAssay (NCI).
“And” between values parts separate entries of the source, which are not always exact repeats. Equal values may be shown once. About 83,000 compounds went through this panel and 20% of them were active in at least one assay; those are over-represented in the sample as a whole.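 Plates (96-well) were seeded with cells, treated with compound at one concentration, and incubated for 48 hours before percent growth was determined.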 The source made the active and inactive calls. Rule for the calls: active = growth percent below 10; inactive = the rest.

What was measured:
Assay in all cases: NCI-60 one-dose screen, 48 h (100 = growth as untreated, 0 = no growth, -100 = all killed)
Conditions in all cases: 10 µM
K-562 leukemia = tested on: K-562 leukemia
MALME-3M melanoma = tested on: MALME-3M melanoma
RXF 393 renal = tested on: RXF 393 renal
UACC-257 melanoma = tested on: UACC-257 melanoma
SK-MEL-28 melanoma = tested on: SK-MEL-28 melanoma
SN12C renal = tested on: SN12C renal
TK-10 renal = tested on: TK-10 renal
CAKI-1 renal = tested on: CAKI-1 renal
RPMI-8226 leukemia = tested on: RPMI-8226 leukemia
BT-549 breast = tested on: BT-549 breast
MDA-MB-435 melanoma = tested on: MDA-MB-435 melanoma
HCC-2998 colon = tested on: HCC-2998 colon
HOP-92 NSCLC = tested on: HOP-92 NSCLC
SK-MEL-2 melanoma = tested on: SK-MEL-2 melanoma
A498 renal = tested on: A498 renal
OVCAR-3 ovarian = tested on: OVCAR-3 ovarian

Measured: growth

CN1C(=O)[C@]23SSC1(C)C(=O)N2[C@H]1Nc2ccccc2C1([C@@]12c4ccccc4N[C@@H]1N1C(=O)C4(C)SS[C@]1(C(=O)N4C)[C@H]2O)[C@@H]3O (stereo not given in full)
active: K-562 leukemia 2.18% | MALME-3M melanoma -81.5% | RXF 393 renal -93.3% | UACC-257 melanoma -96.9% | SK-MEL-28 melanoma -96.5% | SN12C renal -96.1% | TK-10 renal -95.7% | CAKI-1 renal -99.8% | RPMI-8226 leukemia -16.9% | BT-549 breast -99.5% | MDA-MB-435 melanoma -94.3% | HCC-2998 colon -83.8%

CC1=C[C@H]2O[C@@H]3C[C@H]4OC(=O)/C=C\C=C\[C@H]([C@@H](C)O)OCC/C(C)=C/C(=O)OC[C@@]2(CC1)[C@]4(C)[C@]31CO1
active: HOP-92 NSCLC -19.1% | K-562 leukemia -6.8% | MALME-3M melanoma -65.9% | RXF 393 renal -70.5% | SK-MEL-28 melanoma -38.6% | SK-MEL-2 melanoma -61.1% | SN12C renal -16.1% | TK-10 renal -24.5% | A498 renal -80.8% | RPMI-8226 leukemia -30.5% | OVCAR-3 ovarian -19.2% | BT-549 breast -28.6% | MDA-MB-435 melanoma -83.5% | HCC-2998 colon -55.6%

C/C=C/CC(C)C(O)[C@H](NC(=O)[C@@H]1CCCN1C(=O)C(C)(C)NC(=O)CCCCCCCCC)C(=O)N[C@@](C)(CC)C(=O)N[C@@H](CCC(N)=O)C(=O)N[C@H](CCC(N)=O)C(=O)NC(C)(C)C(=O)NC(C)(C)C(=O)N[C@@H](CCC(N)=O)C(=O)N[C@H](CC(C)C)C(=O)N[C@H](CO)CC(C)C (stereo not given in full)
7.09% (active) and 29.1% (inactive): RPMI-8226 leukemia
-40.8% (active) and 38.8% (inactive): A498 renal
inactive: SK-MEL-2 melanoma 13.2% and 89.1% | SN12C renal 18.6% and 12.1% | TK-10 renal 59.9% and 97.1% | CAKI-1 renal 13.1% and 44.1% | OVCAR-3 ovarian 76.2%
-12% (active) and 13.2% (inactive): HCC-2998 colon
7.21% (active) and 76.4% (inactive): HOP-92 NSCLC
active: MALME-3M melanoma -65.1% and -22% | UACC-257 melanoma -66.9% and 3.39% | SK-MEL-28 melanoma -92.6% and -78.4% | BT-549 breast -33.5% | MDA-MB-435 melanoma -84.2% and -6.26%
-61.8% (active) and 31.5% (inactive): RXF 393 renal
-17.8% (active) and 16.5% (inactive): K-562 leukemia

CC(=O)O[C@@H]1[C@@H]2O[C@H]2[C@@](C)(O)C(=O)[C@@H](C)C/C=C/[C@H]2[C@@H]3O[C@]3(C)[C@@H](C)C3[C@H](Cc4ccccc4)NC(=O)[C@@]312 (stereo not given in full)
inactive: K-562 leukemia 68.8% | MALME-3M melanoma 71% | RXF 393 renal 20.3% | SK-MEL-28 melanoma 71% | SK-MEL-2 melanoma 72.1% | SN12C renal 62.6% | RPMI-8226 leukemia 81.8% | OVCAR-3 ovarian 54.2% | BT-549 breast 29.8% | MDA-MB-435 melanoma 70.9% | HCC-2998 colon 77.4%
active: HOP-92 NSCLC -28.8% | TK-10 renal -8.91% | A498 renal 3.87%

CC1=C[C@H]2O[C@@H]3C[C@H]4OC(=O)/C=C\C=C\[C@H]([C@@H](C)O)OCC[C@@H](C)[C@H](O)C(=O)OC[C@@]2(CC1)[C@]4(C)[C@]31CO1
active: HOP-92 NSCLC -22% | K-562 leukemia -10.1% | MALME-3M melanoma -67.9% | RXF 393 renal -73.7% | SK-MEL-28 melanoma -49.1% | SK-MEL-2 melanoma -53.2% | SN12C renal -19% | TK-10 renal -25.4% | A498 renal -80.6% | RPMI-8226 leukemia -28.7% | OVCAR-3 ovarian -18.2% | BT-549 breast -24.8% | MDA-MB-435 melanoma -85.2% | HCC-2998 colon -59.9%

COc1cccc2c1cc([N+](=O)[O-])c1c(C(=O)O)cc3c(c12)OCO3
inactive: HOP-92 NSCLC 95.3% | K-562 leukemia 97.6% | MALME-3M melanoma 95.9% | RXF 393 renal 104% | SK-MEL-28 melanoma 112% | SK-MEL-2 melanoma 108% | SN12C renal 113% | TK-10 renal 100% | CAKI-1 renal 87.1% | A498 renal 114% | RPMI-8226 leukemia 97.7% | OVCAR-3 ovarian 126% | BT-549 breast 120% | MDA-MB-435 melanoma 107% | HCC-2998 colon 91.3%

COc1cc(OC)c(S(=O)(=O)N(CCCl)CCCl)cc1C(=O)/C=C/c1ccc(Cl)cc1
active: RPMI-8226 leukemia 4.74%
inactive: HOP-92 NSCLC 81.7% | K-562 leukemia 47.1% | MALME-3M melanoma 85.4% | RXF 393 renal 45.3% | UACC-257 melanoma 73.6% | SK-MEL-28 melanoma 92.3% | SK-MEL-2 melanoma 93% | SN12C renal 86% | TK-10 renal 177% | CAKI-1 renal 65.7% | OVCAR-3 ovarian 69.9% | BT-549 breast 53% | MDA-MB-435 melanoma 33.1% | HCC-2998 colon 96.8%
